Measurements published in PubChem BioAssay (EPA / NIEHS).
Results filed as inconclusive are left out. Some compounds were tested as several samples or in several runs, with calls that do not always agree. Calls of active or inactive are those of the source. How the source made its calls, unless noted: active means hit-call score of the fitted dose curve at least 0.9, where 1 is the maximum; inactive means score below 0.9.

What was measured:
[1] = CCTE_Harrill_HTTr_Viability_MCF7: CCTE's 6-hour Cell Viability Assessment for the High-Throughput Transcriptomics (HTTr) Platform, in MCF-7 cells cultured in DMEM + 10% fetal bovine serum, Harrill Lab (AID 2284010)
Outline: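 Cells were dosed with chemicals in an eight-point dilution series, imaged 6 hours later for propidium iodide uptake, and the endpoint was analyzed by bidirectional fitting against DMSO as negative control.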

[2] = CCTE_Harrill_HTTr_Apoptosis_MCF7: CCTE's 6-hour Apoptosis Assessment for the High-Throughput Transcriptomics (HTTr) Platform, in MCF-7 cells cultured in DMEM + 10% fetal bovine serum, Harrill Lab (AID 2284011)
Outline: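 Apoptosis in MCF-7 cells grown in DMEM with 10% fetal bovine serum was scored after a six hour exposure by high content imaging of caspase-3/7 activation (CellEvent Caspase 3/7 Green), with DMSO serving as negative control and baseline.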

[3] = CCTE_Harrill_HTTr_CellCount_MCF7: CCTE's Cell Proliferation Assessment for the High-Throughput Transcriptomics (HTTr) Platform, Harrill Lab (AID 2284012; active means hit-call score of the fitted dose curve at least 0.9, where 1 is the maximum;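 further: count of Hoechst-stained nuclei per well by high-content imaging in MCF-7 cells; cells exposed to compound for six hours; intended direction is loss of nuclei count meaning fewer cells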)
Outline: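 Chemicals in eight-point dilution series are added to MCF-7 cells for six hours, nuclei are stained with Hoechst and imaged, and per-well nuclei counts are fitted in both directions relative to DMSO controls.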

[4] = CCTE_Shafer_MEA_acute_spike_number: CCTE's Neural Acute Assay for Total Number of Spikes, Shafer Lab (AID 2284008)
Outline: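 Using an adaptive detector set to 8x rms noise, spikes were counted in 40-min windows before and after compound addition (0.03-40 uM) to rat cortical networks at 37 C; the well-level change from baseline was analysed relative to DMSO.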

[5] = CCTE_Shafer_MEA_acute_firing_rate_mean: CCTE's Neural Acute Assay for Mean Firing Rate, Shafer Lab (AID 2284009);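 further: analyzed for loss of signal so actives lower firing rate relative to DMSO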
Outline: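 Percent change in well-mean firing rate was derived from extracellular spikes detected at 8x rms noise (300-5000 Hz band-pass) before and after a 40-min compound exposure. Cultures were primary rat cortical neurons, tested at 0.03-40 uM.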

[6] = CCTE_Shafer_MEA_acute_burst_number: CCTE's Neural Acute Assay for Single-Electrode Bursts, Shafer Lab (AID 2284013)
Outline: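 Spontaneous network activity of primary rat cortical neurons was recorded extracellularly on microelectrode arrays at 37 C, with 40-min periods before and during exposure to 0.03-40 uM compound on DIV 13 or 15.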

[7] = CCTE_Shafer_MEA_acute_burst_duration_mean: CCTE's Neural Acute Assay for Mean Burst Duration, Shafer Lab (AID 2284014);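 further: hits are decreases in mean burst duration relative to DMSO controls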
Outline: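 Read-out is the per-well percent change in mean burst duration (first to last spike within a single-electrode burst) between 40-min recordings before and after compound. Cultures were primary rat cortical neurons on MEAs, dosed at 0.03-40 uM on DIV 13 or 15.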

[8] = CCTE_Shafer_MEA_acute_per_burst_spike_number_mean: CCTE's Neural Acute Assay for Average Number of Spikes Per Burst, Shafer Lab (AID 2284015);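 further: hits are decreases in mean spikes per burst versus baseline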
Outline: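 Primary rat cortical neurons on 48-well MEA plates, treated on DIV 13 or 15 at 0.03-40 uM. Spontaneous activity recorded 40 min before and 40 min after compound at 37 C; percent change in mean spikes per single-electrode burst per well, fitted in the loss direction versus DMSO.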

[9] = CCTE_Shafer_MEA_acute_interburst_interval_mean: CCTE's Neural Acute Assay for Mean Interburst Interval, Shafer Lab (AID 2284016);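 further: percent change of mean interburst interval versus each well's own pre-dose baseline; curves fitted for decrease in interburst interval relative to DMSO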
Outline: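 Primary rat cortical neurons on 16-electrode MEA wells were recorded 40 min at baseline on DIV 13 or 15, then 40 min after compound (0.03-40 uM), at 37 C. Value is percent change in mean interburst interval per well, DMSO as negative control.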

[10] = CCTE_Shafer_MEA_acute_burst_percentage_mean: CCTE's Neural Acute Assay for Percentage of Spikes in a Burst, Shafer Lab (AID 2284017);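 on AC50: curve fitted for loss of signal so potency reflects decreased burst percentage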
Outline: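 Primary rat cortical neurons on 16-electrode MEA wells; 40 min baseline recorded at DIV 13 or 15, then 40 min after compound (0.03-40 uM) at 37 C. Well-mean fraction of spikes in single-electrode bursts; percent change from baseline, DMSO as negative control.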

[11] = CCTE_Shafer_MEA_acute_burst_percentage_std: CCTE's Neural Acute Assay for Standard Deviation of Burst Percentage, Shafer Lab (AID 2284018);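 further: fitted in the negative direction so actives lower burst percentage SD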
Outline: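 Value is percent change from baseline in the across-electrode SD of spikes-in-bursts percentage, wells with >/= 10 active electrodes. Acute 40-min exposure to 0.03-40 uM on DIV 13 or 15 rat cortical cultures, recorded at 37 C after 40-min baseline.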

[12] = CCTE_Shafer_MEA_acute_per_network_burst_spike_number_mean: CCTE's Neural Acute Assay for Average Number of Spikes in a Network Burst, Shafer Lab (AID 2284019);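 on AC50: curve fitted for loss of signal so actives reduce spikes per network burst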
Outline: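 Read-out is mean spike count per network burst, taken as percent change between a 40-min pre-exposure and a 40-min post-exposure recording per well. Rat primary cortical neurons on MEAs at 37 C, DIV 13 or 15; compounds at 0.03-40 uM.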

[13] = CCTE_Shafer_MEA_acute_per_network_burst_spike_number_std: CCTE's Neural Acute Assay for Standard Deviation of Number of Spikes in a Network Burst, Shafer Lab (AID 2284020);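 further: fitted for decrease in spike-number SD versus DMSO so actives lower it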
Outline: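 Spontaneous network activity of primary rat cortical neurons is recorded extracellularly before and after a 40-min compound exposure (0.03-40 uM) at 37 C. The endpoint is the well's percent change in burst spike-number SD.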

[14] = CCTE_Shafer_MEA_acute_per_network_burst_electrodes_number_mean: CCTE's Neural Acute Assay for Mean Number of Electrodes in a Network Burst, Shafer Lab (AID 2284021);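 further: curves fitted for decreases only so hits reduce electrodes per burst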
Outline: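 Percent change from baseline in average electrode count per network burst, rat cortical cultures on 48-well MEAs; 40-min recordings each side of exposure, DIV 13 or 15; threshold 8x rms noise; DMSO as negative control.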

[15] = CCTE_Shafer_MEA_acute_network_burst_percentage: CCTE's Neural Acute Assay for Percentage of Network Bursts, Shafer Lab (AID 2284022);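 further: curves fitted for loss so actives lower network burst percentage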
Outline: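 On DIV 13 or 15, at least three wells of rat cortical neurons per compound are dosed at 0.03-40 uM. Spontaneous firing is detected at 8x rms noise for 40 min before and after dosing at 37 C. The percent change in network-burst spike share is reported.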

[16] = CCTE_Shafer_MEA_acute_cross_correlation_area: CCTE's Neural Acute Assay for Area of Cross Correlation, Shafer Lab (AID 2284024);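 further: area under pooled inter-electrode spike cross-correlation near zero lag as percent change from own baseline; curves fitted for loss of cross-correlation area so actives lower synchrony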
Outline: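 Extracellular recordings from cultured rat cortical neurons measure network synchrony as cross-correlation area; each well's post-compound value (0.03-40 uM, 40 min) is compared with its own 40 min baseline to give percent change.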

[17] = CCTE_Shafer_MEA_acute_cross_correlation_HWHM: CCTE's Neural Acute Assay for Cross Correlation at Half Width at Half Maximum, Shafer Lab (AID 2284026);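 further: percent change per well from pre-dose baseline in spike cross-correlogram half width; hits are a decrease in cross-correlogram half width relative to DMSO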
Outline: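 Percent change in cross-correlogram half width at half maximum, narrower meaning more synchrony, was derived per well from paired 40-min recordings before and during exposure to 0.03-40 uM compound in rat cortical cultures at 37 C.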

[18] = CCTE_Shafer_MEA_acute_synchrony_index: CCTE's Neural Acute Assay for Synchrony, Shafer Lab (AID 2284027);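 further: fitted for loss of signal so actives lower synchrony relative to DMSO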
Outline: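 Readout is percent change in the unitless network synchrony index (0 low, 1 high) between a 40-min baseline and a 40-min recording in compound. Cultures were primary rat cortical neurons on MEAs, treated at 0.03-40 uM on DIV 13 or 15.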

Measured: AC50

CCOP(=O)(SC(C)CC)N1CCSC1=O (configuration not stated)
inactive: [1] | [2]

COc1ccc(C(=CC(=O)N2CCOCC2)c2ccc(Cl)cc2)cc1OC
inactive: [1] | [3]

CSc1nnc(C(C)(C)C)c(=O)n1N
inactive: [1] | [2]

C#CC(C)(C)NC(=O)c1cc(Cl)cc(Cl)c1
inactive: [1] | [2]

Cc1cc(C2CC2)nc(Nc2ccccc2)n1
inactive: [1] | [2] | [3]

CC(Oc1cccc(Cl)c1)C(=O)O (configuration not stated)
inactive: [1] | [2]

CCNc1nc(Cl)nc(NC(C)(C)C#N)n1
inactive: [1]

COP(=O)(OC)SCn1c(=O)oc2cc(Cl)cnc21
inactive: [1] | [2] | [3]

CC1=NNC(=O)N(/N=C/c2cccnc2)C1
inactive: [4] | [5] | [1] | [3] | [6] | [7] | [8] | [9] | [10] | [11] | [12] | [13] | [14] | [15] | [16] | [17] | [18]

CCCCSP(=O)(SCCCC)SCCCC
inactive: [1]

COP(=O)(NC(C)=O)SC (configuration not stated)
inactive: [4] | [5] | [1] | [3] | [6] | [7] | [8] | [9] | [10] | [11] | [12] | [13] | [14] | [15] | [16] | [17] | [18]
active: [8] 124 nM | [9] 54.4 nM | [10] 792 nM | [11] 4260 nM | [13] 299 nM | [18] 804 nM

CCOP(=S)(OCC)Oc1cc(C)nc(C(C)C)n1
inactive: [1] | [3]

COc1cccc(C(=O)NN(C(=O)c2cc(C)cc(C)c2)C(C)(C)C)c1C
inactive: [1] | [2] | [3]

CNC(=O)ON=C(C)SC
inactive: [1] | [2]

Cc1nn(-c2cc(NS(C)(=O)=O)c(Cl)cc2Cl)c(=O)n1C(F)F
inactive: [1] | [2] | [3]

CCOP(=S)(OCC)Oc1ccc([N+](=O)[O-])cc1
inactive: [1] | [3]

CCCCN(CC)c1c([N+](=O)[O-])cc(C(F)(F)F)cc1[N+](=O)[O-]
inactive: [1]

CN(C)C(=O)Nc1cccc(C(F)(F)F)c1
inactive: [1] | [2]

CCOP(=S)(OCC)OC(Cl)C(Cl)(Cl)Cl (configuration not stated)
inactive: [1] | [3]

CNc1cnn(-c2cccc(C(F)(F)F)c2)c(=O)c1Cl
inactive: [1] | [3]

Nc1nc(N)nc(NC2CC2)n1
inactive: [1] | [3]

CN1COCN(Cc2cnc(Cl)s2)C1=N[N+](=O)[O-]
inactive: [4] | [5] | [1] | [6] | [7] | [8] | [9] | [10] | [11] | [12] | [13] | [14] | [15] | [16] | [17] | [18]

CNC(=O)Oc1cccc2c1OC(C)(C)O2
inactive: [1] | [3]

CCOC(=O)COc1cc(-c2nn(C)c(OC(F)F)c2Cl)c(F)cc1Cl
inactive: [1]

CSc1nc(NC(C)C)nc(NC(C)C)n1
inactive: [1] | [3]

CCOP(=O)(OCC)Oc1cc(C)nc(C(C)C)n1
inactive: [1] | [3]

CNC(=O)ON=C(SC)C(=O)N(C)C
inactive: [4] | [5] | [1] | [3] | [6] | [7] | [8] | [9] | [10] | [11] | [12] | [13] | [14] | [15] | [17] | [18]

O=c1ccc(=O)[nH][nH]1
inactive: [1] | [3]

COc1cc(OC)nc(Sc2cccc(Cl)c2C(=O)O)n1
inactive: [4] | [5] | [1] | [6] | [7] | [8] | [9] | [10] | [11] | [12] | [13] | [14] | [15] | [16] | [17] | [18]

CCC(=NOC/C=C/Cl)C1=C(O)CC(C2CCOCC2)CC1=O (configuration not stated)
inactive: [1]

COP(=O)(OC)C(O)C(Cl)(Cl)Cl (configuration not stated)
inactive: [4] | [5] | [1] | [3] | [6] | [7] | [9] | [10] | [11] | [13] | [14] | [15] | [16] | [18]
active: [8] 2150 nM | [12] 15000 nM | [17] 15000 nM

CCc1cnc(C2=NC(C)(C(C)C)C(=O)N2)c(C(=O)O)c1 (configuration not stated)
inactive: [4] | [5] | [1] | [3] | [6] | [7] | [8] | [9] | [10] | [11] | [12] | [13] | [14] | [15] | [16] | [17] | [18]

CCCOc1nn(C(=O)NS(=O)(=O)c2ccccc2C(=O)OC)c(=O)n1C
inactive: [1] | [2] | [3]

CCCCOC(=O)c1ccccc1C(=O)O
inactive: [1] | [2] | [3]
